# This is a sample that favours compounds with a hit; in the whole collection about 0.71% have one here.
# RGS12 GoLoco inh – qHTS Assay for Inhibitors of RGS12 GoLoco Motif Activity (Red Fluorophore). Guanine nucleotide-binding protein G(i) subunit alpha-1 (Homo sapiens), P63096. Gai1:RGS12 GoLoco peptide FP, rhodamine, 10 min. Potency, µM (titrated, usually from 61.6 µM), inactives show top-dose activity, negative = inhibition, actives largely listed as inhibitors. 0.44% of 230,000 active. AID 880, 2007; active means well fitted inhibition curve with a large enough effect, not every such curve was filed as active; inactive means no such curve, though single readings can be large or run the other way; further: on the % scale 0 is the no-effect control and ±100 the full control effect; nearly all actives have a fitted effect of over 30% in size
# Target sequence (P63096 whole entry, looked up): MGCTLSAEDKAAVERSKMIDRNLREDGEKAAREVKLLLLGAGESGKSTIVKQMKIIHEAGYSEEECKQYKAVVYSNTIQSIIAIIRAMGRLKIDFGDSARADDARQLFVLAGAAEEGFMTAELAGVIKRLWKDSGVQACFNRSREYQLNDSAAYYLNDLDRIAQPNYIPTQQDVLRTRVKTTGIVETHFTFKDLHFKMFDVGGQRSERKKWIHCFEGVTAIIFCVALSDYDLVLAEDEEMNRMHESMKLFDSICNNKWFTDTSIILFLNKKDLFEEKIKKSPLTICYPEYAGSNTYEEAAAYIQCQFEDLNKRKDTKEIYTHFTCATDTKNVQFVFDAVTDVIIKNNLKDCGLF
# TR SRC2 fluor cs – Total Fluorescence Counterscreen for Inhibitors of the Interaction of Thyroid Hormone Receptor and Steroid Receptor Coregulator 2; TRb/SRC2 Texas Red total fluorescence interference; Potency, µM (highest dose often 106 µM), without a hit: at the top dose fluorescence change, negative = quenching; 0.29% of 280,000 active; active means well fitted curve in either direction with a large enough effect; inconclusive means small, poorly fitted or top-dose-only effect; further: on the % scale 0 is the no-effect control and ±100 the full control effect
#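 Human TRb ligand-binding domain at 0.6 uM with 20 nM Texas Red SRC2 peptide in Tris buffer containing 1 uM T3 and 5% DMSO, incubated with compound 5 h at ambient temperature. Total fluorescence (555/632 nm) calculated as parallel + 2 × perpendicular.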
# RECQ1 inh-1 – qHTS Assay for Inhibitors of RecQ-Like Dna Helicase 1 (RECQ1); ATP-dependent DNA helicase Q1 (Homo sapiens), P46063; RECQ1 DNA unwinding, red fluorescence kinetic read; Potency, µM (titrated, usually from 57.3 µM), without a hit: at the highest dose activity, negative = inhibition, most hits filed as inhibitors; 0.54% of 240,000 active;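 further: plate controls were vehicle for no effect and no enzyme for full effect; nearly all actives have a fitted effect of over 30% in size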
#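 50 nM RECQ1T1 preincubated 15 min with compound in Tris pH 8.0 buffer with MgCl2, DTT, Tween-20 and 2.5 ug/ml poly(dI-dC); started with 200 nM TAMRA/BHQ-2 forked duplex and 2 mM ATP. Unwinding read as fluorescence (525/598 nm), two reads 2 h apart.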
# ERG Ets-DNA blk – qHTS for Small Molecule Inhibitors of the ERG Ets/DNA interaction; Transcriptional regulator ERG (Homo sapiens), P11308; fluorescence polarization, His-ERG Ets domain / labelled DNA; Potency, µM (titrated, usually from 76.9 µM), without a hit: at the highest dose FP activity, negative = inhibition, most hits filed as inhibitors; 0.028% of 370,000 active; AID 624246, 2012; active means well fitted inhibition curve with a large enough effect in the polarisation, with a control signal flat; inconclusive means small, poorly fitted or top-dose-only effect, or effect the other way, or a change in a side signal; inactive means no such curve, though single readings can be large or run the other way; the % refers to the polarisation;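 further: polarization taken with two DNA probes labelled with fluorescein and Texas red; % of control where 0% means no effect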
#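 His-tagged ERG Ets domain (1 uM in the protein solution; 300mM KCl, 50mM Tris-HCl, 1mM EDTA, 1mM DTT, pH 7.5) received compound, then a probe mix of 5 nM fluorescein-DNA and 100nM Texas-615-DNA. Fluorescence polarization was read for both dyes.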
# TRb SRC2 PPI – qHTS for Inhibitors of the Interaction of Thyroid Hormone Receptor and Steroid Receptor Coregulator 2; Potency, µM (series often up to 106 µM), inactives show at the highest dose activity change, negative = inhibition, actives largely listed as inhibitors; Thyroid hormone receptor beta (Homo sapiens), P10828; 0.065% of 280,000 active; TRbeta-SRC2 peptide binding, fluorescence polarization; receptor liganded with 1 µM T3;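 further: plate controls were bound peptide for no effect and peptide without receptor for full effect; nearly all actives have a fitted effect of over 50% in size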
#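 Polarization signal, normalized between peptide-alone and full complex controls, measured compound effects on T3-liganded human TRb LBD (0.6 uM) binding 20 nM Texas Red SRC2 peptide after 5 hr.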
# BLM helicase inh – qHTS Assay for Inhibitors of Bloom's syndrome helicase (BLM); 0.2% of 350,000 active; RecQ-like DNA helicase BLM (Homo sapiens), P54132; recombinant BLM DNA unwinding, fluorescence dequenching; Potency, µM (series often up to 56.1 µM), for the others: at the top dose activity change, negative = inhibition, usual class: inhibitors;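 further: plate controls were vehicle for no effect and no enzyme for full effect; nearly all actives have a fitted effect of over 35% in size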
# RECQ1 inh conf – Confirmation qHTS Assay for Inhibitors of RecQ-Like Dna Helicase 1 (RECQ1) | shares compounds with RECQ1 inh-1 | RECQ1 helicase DNA unwinding, fluorescence | Potency, µM (top dose mostly 229 µM), inactives show at the top dose activity change, negative = inhibition, actives largely listed as inhibitors | 28% of 610 active | AID 2708, 2010; further: on the % scale 0 is the no-effect control and ±100 the full control effect; nearly all actives have a fitted effect of over 45% in size
# RECQ1 ADP FP – Counterscreen for RECQ1 Inhibitors: ADP Fluorescence Polarization Displacement Assay; shares compounds with RECQ1 inh-1; ADP fluorescence polarization displacement counterscreen; Potency, µM (titrated, usually from 228 µM), inactives show at the top dose activity change, negative = inhibition, actives largely listed as inhibitors; 27% of 530 active; AID 2711, 2010; further: on the % scale 0 is the no-effect control and ±100 the full control effect; nearly all actives have a fitted effect of over 45% in size
# RECQ1 inh-2 – Confirmation qHTS Assay for Inhibitors of RecQ-Like Dna Helicase 1 (RECQ1) - Round 2 Cherry Picks. shares compounds with RECQ1 inh-1. recombinant RECQ1 DNA unwinding, red fluorescence. Potency, µM (doses to about 119 µM), for the others: at the highest dose activity, negative = inhibition, most hits filed as inhibitors. 15% of 1,100 active. AID 504841, 2011; further: on the % scale 0 is the no-effect control and ±100 the full control effect; nearly all actives have a fitted effect of over 50% in size
# * hit, by the source's call; i = inactive; ? = inconclusive; . = no result given; + = active, no number; [ ] = remark or other dose. Unless noted, the call rests on the fitted dose curve; in most records, active means well fitted curve in the direction sought with a large enough effect; inconclusive means small, poorly fitted or top-dose-only effect, or another doubt; inactive means no such curve, though single readings can be large; an effect the other way counts as inactive or inconclusive. Potency means the concentration at half of the fitted maximal effect.
SMILES,RGS12 GoLoco inh,TR SRC2 fluor cs,RECQ1 inh-1,ERG Ets-DNA blk,TRb SRC2 PPI,BLM helicase inh,RECQ1 inh-2,others
O=C(O)c1cc(O)c2c(c1)[C@H]([C@H]1c3cc(C(=O)O)cc(O)c3C(=O)c3c(O[C@@H]4OC(CO)C(O)C(O)C4O)cccc31)c1cccc(O[C@@H]3OC(CO)C(O)C(O)C3O)c1C2=O (some centres not stated),7.9µM*,22µM*[quencher],2µM*,.,?,3.2µM*,.,RECQ1 inh conf=2.8µM*;RECQ1 ADP FP=7.1µM*
O=C(Nc1nccs1)C1CC=CCC1 (configuration not stated),.,.,.,-7%,.,-2%,.,
Cc1ccc(-c2nnc(SCC(=O)NCc3ccccc3)o2)cc1,.,?,.,1%,-28%[53 µM],-3%,.,
COC1=C(Nc2ccc(C)cc2)C(=O)c2ccccc2C1=O,-5%,-3%,?,-1%,-13%,-7%,-14%,
Cc1ccc(C(=O)OCC(=O)NCc2ccco2)s1,12%,2%,13µM*,1%,-12%,?,?,RECQ1 inh conf=?;RECQ1 ADP FP=-14%[91.9 µM]
Fc1ccc(CNc2ncnc3onc(-c4ccc(F)cc4)c23)cc1,.,-3%,.,6%,-7%,-2%,.,
Cc1cccc(NC(=O)c2ccc3ccccc3n2)c1C,12%,-1%,?,-4%,0%,-6%,-32%,
Cc1ccc(OCC(=O)N(Cc2ccco2)Cc2ccco2)cc1,.,0%,.,-3%,-12%,-2%,.,
CC(C)CC(=O)Nc1ccc(C(=O)Cn2nc(C(=O)O)c3ccccc3c2=O)cc1,-13%,-9%,1%,-1%,-8%,-4%,.,RECQ1 inh conf=5%;RECQ1 ADP FP=20%
COc1ccc(N2Cc3cccc(C(=O)NC(C)CCc4ccco4)c3C2=O)cc1 (configuration not stated),10%,-29%,7.9µM*,5%,19%,?,10µM*,RECQ1 inh conf=35µM*;RECQ1 ADP FP=-11%[91.9 µM]
Cc1cc2nc(-c3cccc(NC(=O)c4cccc5ccccc45)c3)oc2cc1C,.,2%,.,0%,-2%,2%,.,
O=C1NC(=S)SC1=C1CCCC1,24%,0%,7.9µM*,12%,-13%,?,.,RECQ1 inh conf=?;RECQ1 ADP FP=45µM*
Cc1cc(/C=C2\C(=N)N3N=C(c4ccco4)SC3=NC2=O)c(C)n1Cc1ccccc1,17%,-14%,?,8%,2%,-24%,?,
Cc1cc2nc3c(=O)[nH]c(=O)nc-3n(C)c2cc1C=O,10µM*,1%,3.2µM*,.,1%,16µM*,.,RECQ1 inh conf=+;RECQ1 ADP FP=6.3µM*

# Screening data as filed in PubChem BioAssay.
